# In PubChem BioAssay (Tox21):
# Values joined by “and” are separate entries in the source; they are usually repeats but may differ in a detail not shown here. Equal values may be shown once. Values without a mark were called inactive. Inconclusive results are not listed. Where a call stands in place of a potency, no number is given. Active and inactive are the calls of the source. Unless noted, the call rests on the fitted dose curve; in most records, active means well fitted curve in the direction sought with a large enough effect in the repeat runs; inconclusive means weak or mixed curves; inactive means no such curve, though single readings can be large; an effect the other way counts as inactive or inconclusive.
# Tests used:
# [1] = qHTS assay to identify small molecule phospholipidosis (PLD) inducers (AID 1259344; active means well fitted curve in the direction sought with a large enough effect; an effect the other way counts as inactive or inconclusive)
# Method in brief: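 Phospholipid accumulation was scored by imaging: fixed, Hoechst-counterstained HepG2 cells stained with LipidTOX Red after 24 h compound exposure at 37 C. Read-outs were pit count and pit intensity per well or per cell, with amiodarone and DMSO controls.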
# [2] = qHTS assay to identify small molecule HDAC inhibitors (AID 1259364);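 further: wild-type HCT-116 cells with endogenous class I/II HDAC activity; top concentration of the series differs between compounds; nearly all actives have a fitted effect of over 45% in size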
# Method in brief: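 Screening used wild-type human colon HCT-116 cells incubated overnight, dosed with compounds for 2 hours, and assayed with a homogeneous luminogenic HDAC I/II reagent for 30 minutes at room temperature.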
# [3] = qHTS assay to identify small molecule HDAC inhibitors - cell viability counter screen (AID 1259365); further: series mostly up to about 92 µM; nearly all actives have a fitted effect of over 50% in size
# Method in brief: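 HCT-116 wild-type, overnight attachment; 2hr drug exposure, 37C; CellTiter-Glo luminescent ATP readout after 30min RT.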
# [4] = qHTS assay to identify small molecule agonists of the sonic hedgehog signaling (Shh) pathway - cell viability counter screen (AID 1259366); further: nearly all actives have a fitted effect of over 50% in size; further: potency means the concentration at half of the fitted maximal effect
# Method in brief: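 Compounds in DMSO were pin-transferred onto 3T3 Gli1-Luc cells that had settled 4hr; plates then stood 24hr at 37C and 5% CO2. One hour before the end, CellTiter-Fluor was added and fluorescence recorded.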
# [5] = qHTS assay to identify small molecule antagonists of the sonic hedgehog signaling (Shh) pathway - cell viability counter screen (AID 1259367); further: nearly all actives have a fitted effect of over 55% in size; further: potency means the concentration at half of the fitted maximal effect
# Method in brief: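 Viability was read by CellTiter-Fluor fluorescence in the same wells, reagent added 23 hr into compound treatment and incubated 1 hr at 37C. The 3T3 Gli1-Luc reporter cells (2,000/well) received conditioned medium after compound and ran 24 hr.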
# [6] = qHTS assay to identify small molecule antagonists of the sonic hedgehog signaling (Shh) pathway (AID 1259369; calls by dose curve; further: nearly all actives have a fitted effect of over 45% in size; further: potency means the concentration at half of the fitted maximal effect)
# Method in brief: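 NIH/3T3 stable Gli1-Luc clone, 2,000 cells/well, 4hr settle; cpd + conditioned medium 24hr; Luc reagent 30min RT; luminescence.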
# [7] = qHTS assay to identify small molecule agonists of the androgen receptor (AR) signaling pathway in the presence of an antagonist - cell viability counter screen (AID 1259379); further: nearly all actives have a fitted effect of over 25% in size; further: potency means the concentration at half of the fitted maximal effect;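 on activity change, negative = cytotoxicity: MDA-kb2 human breast cancer cells carrying an MMTV luciferase reporter; series mostly up to about 92 µM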
# Method in brief: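 MDA-kb2 viability measured by CellTiter-Fluor fluorescence in the same wells as the luciferase signal; nilutamide 3.0uM final; 15-point compound titration; 16 hr at 37C.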
# [8] = biological target: Androgen receptor (Homo sapiens) (UniProt P10275); test: qHTS assay to identify small molecule agonists of the androgen receptor (AR) signaling pathway in the presence of an antagonist (AID 1259381; calls by dose curve; further: nearly all actives have a fitted effect of over 15% in size)
# Androgen receptor (Homo sapiens), sequence (P10275 whole entry, looked up): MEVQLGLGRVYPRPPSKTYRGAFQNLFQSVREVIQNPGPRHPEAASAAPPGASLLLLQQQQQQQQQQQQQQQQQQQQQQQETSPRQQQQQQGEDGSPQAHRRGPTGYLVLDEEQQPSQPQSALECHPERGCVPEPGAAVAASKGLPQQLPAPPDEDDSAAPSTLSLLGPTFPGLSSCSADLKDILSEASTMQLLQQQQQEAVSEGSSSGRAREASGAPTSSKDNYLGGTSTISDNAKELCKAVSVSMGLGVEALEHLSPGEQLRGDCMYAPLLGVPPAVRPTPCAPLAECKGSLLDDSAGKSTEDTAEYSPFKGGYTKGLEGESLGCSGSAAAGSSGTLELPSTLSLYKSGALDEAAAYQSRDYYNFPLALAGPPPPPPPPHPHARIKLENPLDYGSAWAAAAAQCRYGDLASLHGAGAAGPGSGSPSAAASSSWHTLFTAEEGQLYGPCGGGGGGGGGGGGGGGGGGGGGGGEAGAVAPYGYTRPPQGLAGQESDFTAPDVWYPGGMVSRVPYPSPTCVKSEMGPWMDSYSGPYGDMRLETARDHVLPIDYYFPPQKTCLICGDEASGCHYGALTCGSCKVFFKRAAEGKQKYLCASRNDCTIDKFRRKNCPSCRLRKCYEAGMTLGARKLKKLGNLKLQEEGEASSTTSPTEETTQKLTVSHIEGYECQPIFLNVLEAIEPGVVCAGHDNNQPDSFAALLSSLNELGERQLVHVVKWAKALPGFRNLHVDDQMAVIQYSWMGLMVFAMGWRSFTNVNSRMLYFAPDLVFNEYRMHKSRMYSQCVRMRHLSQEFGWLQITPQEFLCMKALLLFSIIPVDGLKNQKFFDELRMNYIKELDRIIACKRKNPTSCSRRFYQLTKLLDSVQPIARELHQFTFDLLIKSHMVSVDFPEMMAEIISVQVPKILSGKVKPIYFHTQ
# Method in brief: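 Luminescent ONE-Glo read, 30min at room temperature, follows 16hr compound exposure (15 concentrations) of MDA-kb2 cells at 37C, 0% CO2, with nilutamide added at 3.0uM final.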
# [9] = qHTS assay to identify small molecule agonists or antagonists of the thyroid stimulating hormone receptor (TSHR) signaling pathway - wild type cell line counter screen (AID 1259384; calls by dose curve)
# Method in brief: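 Counter screen in untransfected Hek293: compounds (15-point titration, triplicate) plus phosphodiesterase inhibitor Ro20-1724 added after 18 h plating; 30 min RT. Intracellular cAMP via competitive d2/cryptate immunoassay, 1 h incubation.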
# [10] = biological target: Progesterone receptor (Homo sapiens) (UniProt P06401); test: qHTS assay to identify small molecule agonists of the progesterone receptor (PR) signaling pathway (AID 1346784; calls by dose curve; further: nearly all actives have a fitted effect of over 30% in size)
# Progesterone receptor (Homo sapiens), sequence (P06401 whole entry, looked up): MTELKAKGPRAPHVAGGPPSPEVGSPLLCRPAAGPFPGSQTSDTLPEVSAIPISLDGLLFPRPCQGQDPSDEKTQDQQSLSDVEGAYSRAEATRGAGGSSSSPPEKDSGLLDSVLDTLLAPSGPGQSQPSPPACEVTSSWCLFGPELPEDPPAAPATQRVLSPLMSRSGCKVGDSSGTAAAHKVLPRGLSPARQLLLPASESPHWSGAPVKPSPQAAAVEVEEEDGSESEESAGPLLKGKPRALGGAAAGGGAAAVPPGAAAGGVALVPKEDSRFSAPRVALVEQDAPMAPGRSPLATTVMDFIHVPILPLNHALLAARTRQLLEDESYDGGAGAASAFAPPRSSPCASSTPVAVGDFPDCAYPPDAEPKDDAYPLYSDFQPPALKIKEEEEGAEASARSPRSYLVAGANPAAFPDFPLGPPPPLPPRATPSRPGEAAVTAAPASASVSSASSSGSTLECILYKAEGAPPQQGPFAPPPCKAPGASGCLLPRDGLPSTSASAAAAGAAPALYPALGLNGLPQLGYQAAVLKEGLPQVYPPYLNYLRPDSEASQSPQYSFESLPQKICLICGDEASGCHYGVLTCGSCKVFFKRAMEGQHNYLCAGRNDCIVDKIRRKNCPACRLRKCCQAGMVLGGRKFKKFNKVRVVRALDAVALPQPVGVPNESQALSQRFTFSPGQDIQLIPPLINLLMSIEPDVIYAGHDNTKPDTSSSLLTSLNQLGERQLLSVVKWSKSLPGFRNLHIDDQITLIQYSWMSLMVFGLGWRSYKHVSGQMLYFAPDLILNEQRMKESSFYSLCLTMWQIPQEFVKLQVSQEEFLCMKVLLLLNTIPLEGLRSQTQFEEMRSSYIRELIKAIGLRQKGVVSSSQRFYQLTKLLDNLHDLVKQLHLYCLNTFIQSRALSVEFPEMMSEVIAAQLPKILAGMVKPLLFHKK
# Method in brief: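 Fluorescence from LiveBLAzer B/G FRET substrate cleavage (2 hr, RT) reported PR activation in PR-UAS-bla HEK 293T cells treated 16 hr at 37C/5% CO2 with compounds; medium contained 2% charcoal-stripped FBS.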
# [11] = biological target: Progesterone receptor (Homo sapiens) (UniProt P06401); test: qHTS assay to identify small molecule antagonists of the progesterone receptor (PR) signaling pathway (AID 1346795; active means well fitted inhibition curve with a large enough effect in the signal ratio in the repeat runs, not every such curve was filed as active; the % refers to the signal ratio; further: potency means the concentration at half of the fitted maximal effect)
# Method in brief: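 Fluorescence intensity measured 2 hr after adding beta-lactamase FRET substrate to PR-UAS-bla HEK293T cells that had been co-treated 16 hr with compound and 1 nM R5020 (final concentration) in 2% charcoal-stripped FBS.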
# [12] = qHTS assay to identify small molecule agonists of the sonic hedgehog signaling (Shh) pathway (AID 1259368; calls by dose curve;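 further: NIH/3T3-derived 3T3Gli1-Luc cells carrying a stable Gli1-driven firefly luciferase reporter; series mostly up to about 92 µM; nearly all actives have a fitted effect of over 15% in size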)
# Method in brief: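 Hedgehog pathway agonism scored by increased firefly luciferase luminescence in 3T3Gli1-Luc cells treated 24 hr at 37 C; detection used a 30 min room-temperature reagent incubation.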
# [13] = biological target: Estrogen receptor beta (Homo sapiens) (UniProt Q92731); test: qHTS assay to identify small molecule antagonists of the estrogen receptor beta (ER-beta) signaling pathway (AID 1259378; active means well fitted inhibition curve with a large enough effect in the signal ratio in the repeat runs, not every such curve was filed as active; the % refers to the signal ratio; further: potency means the concentration at half of the fitted maximal effect)
# Estrogen receptor beta (Homo sapiens), sequence (Q92731 whole entry, looked up): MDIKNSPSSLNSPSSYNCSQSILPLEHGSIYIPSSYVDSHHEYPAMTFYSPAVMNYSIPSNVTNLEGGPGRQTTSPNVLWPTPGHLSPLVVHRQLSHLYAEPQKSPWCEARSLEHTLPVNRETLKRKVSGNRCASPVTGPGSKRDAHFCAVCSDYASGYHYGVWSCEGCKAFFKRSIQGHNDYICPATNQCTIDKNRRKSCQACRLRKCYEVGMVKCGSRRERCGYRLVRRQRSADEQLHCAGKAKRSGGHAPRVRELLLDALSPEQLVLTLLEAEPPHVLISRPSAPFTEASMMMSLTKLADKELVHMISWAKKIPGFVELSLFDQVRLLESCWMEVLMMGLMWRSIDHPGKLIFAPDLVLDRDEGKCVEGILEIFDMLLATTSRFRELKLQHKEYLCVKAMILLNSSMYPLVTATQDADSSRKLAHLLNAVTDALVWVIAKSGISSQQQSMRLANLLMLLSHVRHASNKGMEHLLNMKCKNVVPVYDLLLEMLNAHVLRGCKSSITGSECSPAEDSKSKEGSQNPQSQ
# Method in brief: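 Antagonist mode: compounds added to beta-lactamase reporter HEK293T ER-beta-UAS cells stimulated with E2 (1nM final), 16 hr at 37C. LiveBLAzer B/G FRET substrate, 2 hours room temperature, fluorescence read-out.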
# [14] = qHTS assay to identify small molecule agonists of the estrogen receptor beta (ER-beta) signaling pathway - cell viability counter screen (AID 1259380); further: nearly all actives have a fitted effect of over 30% in size; further: potency means the concentration at half of the fitted maximal effect
# Method in brief: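 Measured: luminescence from CellTiter-Glo after 30 min at room temperature, added to wells already read for the LiveBLAzer FRET reporter (2 hr substrate); ER-beta-UAS-bla HEK293T cells had 16 hr compound treatment at 37C, 5% CO2.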
# [15] = qHTS assay to identify small molecule antagonists of the estrogen receptor beta (ER-beta) signaling pathway - cell viability counter screen (AID 1259382); further: nearly all actives have a fitted effect of over 55% in size; further: potency means the concentration at half of the fitted maximal effect;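 on activity change, negative = cytotoxicity: HEK293T cells carrying ER-beta-UAS-bla reporter stimulated with estradiol; series mostly up to about 92 µM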
# Method in brief: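 Readout: luminescence, CellTiter-Glo, same wells as bla assay. System: ER-beta-UAS-bla GripTite HEK293T, 2% charcoal-stripped FBS. Exposure: compounds plus 1nM 17-beta-estradiol, 16 hr, 37C.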
# [16] = biological target: Estrogen receptor (Homo sapiens) (UniProt P03372); test: qHTS assay to identify small molecule agonists of the estrogen receptor alpha (ER-alpha) signaling pathway in the presence of an antagonist (AID 1259383; calls by dose curve; further: top concentration of the series differs between compounds; nearly all actives have a fitted effect of over 15% in size)
# Estrogen receptor (Homo sapiens), sequence (P03372 whole entry, looked up): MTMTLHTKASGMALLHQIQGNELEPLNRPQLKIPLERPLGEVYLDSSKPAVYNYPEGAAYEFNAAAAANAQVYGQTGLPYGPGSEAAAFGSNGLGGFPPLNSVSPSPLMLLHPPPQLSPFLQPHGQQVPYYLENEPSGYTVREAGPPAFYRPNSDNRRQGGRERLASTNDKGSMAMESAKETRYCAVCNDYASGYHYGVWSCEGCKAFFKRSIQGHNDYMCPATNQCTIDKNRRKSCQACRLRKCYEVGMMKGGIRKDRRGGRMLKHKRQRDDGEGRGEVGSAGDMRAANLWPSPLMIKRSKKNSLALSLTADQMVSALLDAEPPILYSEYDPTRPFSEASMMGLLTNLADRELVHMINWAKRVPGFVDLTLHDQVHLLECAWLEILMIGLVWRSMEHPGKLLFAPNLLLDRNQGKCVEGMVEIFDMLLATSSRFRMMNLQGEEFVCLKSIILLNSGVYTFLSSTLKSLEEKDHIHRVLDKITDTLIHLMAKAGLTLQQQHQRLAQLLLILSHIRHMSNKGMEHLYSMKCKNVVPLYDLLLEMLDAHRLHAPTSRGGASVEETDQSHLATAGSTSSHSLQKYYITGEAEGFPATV
# Method in brief: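 Quantitative HTS confirmation: compounds titrated at 15 concentrations onto estrogen-deprived VM7Luc4E2 cells carrying a four-ERE luciferase construct, with ICI-182,780 present at 10.0nM final. Signal is luminescence after 22hr exposure.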
# [17] = biological target: Thyrotropin receptor (Homo sapiens) (UniProt P16473); test: qHTS assay to identify small molecule antagonists of the thyroid stimulating hormone receptor (TSHR) signaling pathway (AID 1259385; calls by dose curve; further: nearly all actives have a fitted effect of over 20% in size)
# Thyrotropin receptor (Homo sapiens), sequence (P16473 whole entry, looked up): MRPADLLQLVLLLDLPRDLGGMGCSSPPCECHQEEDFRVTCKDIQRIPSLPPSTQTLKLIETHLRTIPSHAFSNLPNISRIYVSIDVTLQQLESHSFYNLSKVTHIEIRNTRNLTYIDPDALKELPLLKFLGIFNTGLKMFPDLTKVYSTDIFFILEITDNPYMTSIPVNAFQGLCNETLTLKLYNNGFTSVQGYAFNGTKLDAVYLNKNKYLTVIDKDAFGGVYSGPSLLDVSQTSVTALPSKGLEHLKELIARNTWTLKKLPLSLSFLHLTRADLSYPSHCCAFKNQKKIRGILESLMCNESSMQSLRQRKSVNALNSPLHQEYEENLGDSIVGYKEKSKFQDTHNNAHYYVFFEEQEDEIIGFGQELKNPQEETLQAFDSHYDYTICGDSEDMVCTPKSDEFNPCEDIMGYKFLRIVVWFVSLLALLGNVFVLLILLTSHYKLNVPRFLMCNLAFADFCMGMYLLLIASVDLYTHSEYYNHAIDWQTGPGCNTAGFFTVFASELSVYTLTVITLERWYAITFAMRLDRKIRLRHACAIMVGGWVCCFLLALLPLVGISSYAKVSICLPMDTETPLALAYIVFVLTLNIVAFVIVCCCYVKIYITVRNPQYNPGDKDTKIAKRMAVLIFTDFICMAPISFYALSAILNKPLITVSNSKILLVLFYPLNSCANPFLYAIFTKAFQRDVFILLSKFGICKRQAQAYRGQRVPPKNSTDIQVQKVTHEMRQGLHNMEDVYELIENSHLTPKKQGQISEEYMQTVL
# Method in brief: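 Antagonist mode: compound-treated TSHR-expressing HEK293 cells were stimulated with 1.5 ng/mL TSH (final) in presence of Ro20-1724 for 30 min at RT. HTRF cAMP detection after 1 h; each compound tested at 15 concentrations, triplicate.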
# [18] = qHTS assay to identify small molecule agonists of the estrogen receptor alpha (ER-alpha) signaling pathway in the presence of an antagonist - cell viability counter screen (AID 1259386);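 further: cells exposed to compounds for 22 h at 37 °C before the viability read; nearly all actives have a fitted effect of over 30% in size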; further: potency means the concentration at half of the fitted maximal effect; on activity change, negative = cytotoxicity: series mostly up to about 92 µM
# Method in brief: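 The test measures whether compounds kill ER-alpha reporter cells (VM7Luc4E2) under antagonist co-treatment (ICI-182,780, 10.0nM). Fluorescence from CellTiter-Fluor is read after a 22hr exposure.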
# [19] = biological target: Estrogen receptor beta (Homo sapiens) (UniProt Q92731); test: qHTS assay to identify small molecule agonists of the estrogen receptor beta (ER-beta) signaling pathway (AID 1259377; active means well fitted activation curve with a large enough effect in the signal ratio in the repeat runs, not every such curve was filed as active; the % refers to the signal ratio)
# Method in brief: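 qHTS in ER-beta-UAS-bla HEK293T cells: 6 hr settling, then 16 hr compound at 37C, then LiveBLAzer substrate 2 h at RT before fluorescence reading.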
# [20] = biological target: Estrogen receptor (Homo sapiens) (UniProt P03372); test: qHTS assay to identify small molecule antagonists of the estrogen receptor alpha (ER-alpha) signaling pathway using the BG1 cell line in the presence of 0.1 nM 17-beta-estradiol (AID 1259244); further: potency means the concentration at half of the fitted maximal effect; nearly all actives have a fitted effect of over 50% in size
# Method in brief: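 Compounds were tested against 0.1 nM (final) 17beta-estradiol in VM7Luc4E2 cells, which express full-length ER-alpha and an ERE-luciferase reporter; luminescence was recorded following 22 h exposure.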
compound,measurement,setting,value
CCN1CCN(c2cc(-c3ccc(F)cc3)c3c(n2)CCCCCC3)CC1,PLD induction,[1],12.7% [at 7.66 µM]
same,"activity change, negative = inhibition",[2],1.74% [at 19 µM]
same,"activity change, negative = cytotoxicity",[3],-2.01% [at 19 µM]
same,"viability change, negative = cytotoxic",[4],-8.82% [at 19 µM]
same,"viability change, negative = cytotoxic",[5],-5.57% [at 19 µM]
same,"activity change, negative = inhibition",[6],15.3% [at 19 µM]
same,"activity change, negative = cytotoxicity",[7],-1.28% [at 19 µM]
same,activation,[8],-0.375% [at 19 µM]
same,cAMP activity change,[9],2.43% [at 18.9 µM]
same,activation,[10],-3.65% [at 19 µM]
same,"activity change, negative = inhibition",[11],-13.2% [at 18.9 µM]
O=C(NO)c1ccccc1,Potency,[1],inactive
same,Potency,[3],inactive
same,Potency,[4],26 µM (active)
same,Potency,[6],29.2 µM (active)
same,Potency,[7],inactive
same,Potency,[8],inactive
same,outcome,[9],inactive
CCOC(=O)C1=C(C)NC(C)=C(C(=O)OCC)C1c1ccccc1/C=C/C(=O)OC(C)(C)C,Potency,[1],inactive
same,Potency,[2],inactive
same,Potency,[3],inactive
same,Potency,[5],29.8 µM (active)
same,Potency,[12],inactive
same,Potency,[6],29.8 µM (active)
same,Potency,[13],inactive
same,Potency,[14],23.7 µM (active)
same,Potency,[8],inactive
same,Potency,[15],inactive
same,Potency,[16],inactive
same,outcome,[9],inactive
same,Potency,[17],inactive
same,Potency,[18],inactive
same,Potency,[11],26.6 µM (active)
CN1[C@@H]2CC[C@H]1CC(OC(=O)C(CO)c1ccccc1)C2 (stereo not given in full),Potency,[1],inactive
same,Potency,[2],inactive
same,Potency,[3],inactive
same,Potency,[4],inactive
same,Potency,[5],inactive
same,Potency,[7],inactive
same,Potency,[14],68.5 µM (active)
same,Potency,[15],inactive
same,Potency,[18],inactive
same,Potency,[11],inactive
N[C@@H](CSSC[C@H](N)C(=O)O)C(=O)O,Potency,[1],inactive
same,"activity change, negative = inhibition",[2],-1.21% [at 0.349 µM]
same,"activity change, negative = cytotoxicity",[3],2.74% [at 0.349 µM]
same,"viability change, negative = cytotoxic",[4],13.4% [at 0.349 µM]
same,activity change,[12],"-0.169% [at 0.349 µM, stronger effect = higher value]"
same,Potency,[6],0.335 µM (active)
same,activation,[19],5.41% [at 0.348 µM]
same,"activity, negative = inhibition",[13],28.3% [at 0.349 µM]
same,"activity change, negative = cytotoxicity",[7],0.823% [at 0.35 µM]
same,"activity change, negative = cytotoxicity",[14],3.32% [at 0.349 µM]
same,activation,[8],-0.591% [at 0.349 µM]
same,cAMP activity change,[9],-6.57% [at 0.349 µM]
same,"activity change, negative = inhibition",[17],0.59% [at 0.349 µM]
same,"activity change, negative = cytotoxicity",[18],7.62% [at 0.349 µM]
same,activation,[10],-4.21% [at 0.349 µM]
CC(C(O)c1ccccc1)N(C)CCOC(c1ccccc1)c1ccccc1 (stereo not given),Potency,[1],inactive
same,Potency,[2],inactive
same,Potency,[3],inactive
same,Potency,[19],inactive
same,Potency,[7],29.8 µM (active)
same,Potency,[14],29.8 µM (active)
same,Potency,[15],18.8 µM (active)
same,Potency,[16],inactive
same,outcome,[9],inactive
same,Potency,[18],inactive
same,outcome,[10],inactive
same,Potency,[11],23.7 µM (active)
CC(=O)Nc1ccc(O)cc1,Potency,[1],inactive
same,Potency,[2],inactive
same,Potency,[3],inactive
same,Potency,[4],inactive
same,Potency,[5],inactive
same,Potency,[12],inactive
same,Potency,[7],inactive
same,Potency,[14],inactive
same,Potency,[15],inactive
same,Potency,[18],inactive
CCN=c1cc2oc3cc(NCC)c(C)cc3c(-c3ccccc3C(=O)OCC)c-2cc1C,Potency,[20],86 nM (active) and 306 nM (active)
same,Potency,[2],inactive
same,Potency,[5],inactive
same,Potency,[12],inactive
same,Potency,[6],1.08 µM (active) and 545 nM (active)
same,Potency,[19],inactive
same,Potency,[13],0.272 µM (active)
same,Potency,[7],272 nM (active) and 306 nM (active)
same,Potency,[14],54.3 µM (active) and 24.3 µM (active)
same,Potency,[8],inactive
same,Potency,[15],54.3 µM (active) and 34.4 µM (active)
same,Potency,[16],inactive
same,Potency,[18],9.65 µM (active) and 9.69 µM (active)
same,outcome,[10],inactive
same,Potency,[11],48.4 µM (active) and 54.5 µM (active)
CCCCCCCC/C=C\CCCCCCCC(=O)NCc1ccc(O)c(OC)c1,Potency,[1],inactive
same,Potency,[2],inactive
same,Potency,[3],inactive
same,Potency,[4],inactive
same,Potency,[5],inactive
same,Potency,[12],inactive
same,Potency,[6],inactive
same,Potency,[7],inactive
same,Potency,[15],inactive
same,outcome,[10],inactive
